# The campaign covered roughly 66,000 compounds. About 720 (1.1%) were called active. No stated cut-off is given here; in the data, active means normalised signal below about 0.5; inactive means the rest, inconclusive results apart. Only a selection was taken, and actives are over-represented in it overall.
# Biological target: Chromobox protein homolog 7 (Homo sapiens) (UniProt O95931)
# Test: CBX7 chromodomain binding inhibitors, primary screen, biochemical, AlphaScreen (AID 1224903)
# Conditions: AlphaScreen His6-CBX7 / biotin-H3K27me3 peptide binding, stronger effect = lower value; z-score: measured here: z-score of CBX7 signal
# Chromobox protein homolog 7 (Homo sapiens), sequence (O95931 whole entry, looked up): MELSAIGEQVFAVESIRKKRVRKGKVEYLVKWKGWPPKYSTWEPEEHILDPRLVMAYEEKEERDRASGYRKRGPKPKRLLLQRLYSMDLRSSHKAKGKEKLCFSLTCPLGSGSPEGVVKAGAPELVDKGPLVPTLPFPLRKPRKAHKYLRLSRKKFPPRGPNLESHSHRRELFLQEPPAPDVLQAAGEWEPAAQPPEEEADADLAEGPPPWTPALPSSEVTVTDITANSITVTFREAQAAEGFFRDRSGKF
SMILES,normalised signal (fraction of DMSO),z-score
Cc1ccc(CNC(=O)c2c(-c3ccccc3)noc2C)cc1,1.03 (inactive),0.952
O=C(c1ccc(Cl)nc1)N1CCNc2ccccc2C1,0.975 (inactive),-0.305
Cc1nc2sccn2c1-c1csc(Nc2ccc(S(N)(=O)=O)cc2)n1,1.07 (inactive),0.0851
CC1CCN(c2c(NCc3ccc(C(=O)NCc4ccccc4)cc3)c(=O)c2=O)CC1,0.993 (inactive),-0.292
CCN1CCCC1CNC(=O)c1ccc2c(c1)N(Cc1ccccc1)CCS2 (stereo unspecified),0.92 (inactive),-0.106
COCCN(CCOC)S(=O)(=O)c1ccc(C(=O)Nc2nnc(-c3cccs3)o2)cc1,0.698 (inactive),-6.83
CCN(C(=O)Cc1nc(N)n[nH]1)C1(C(=O)Nc2ccccc2)CCCCC1,0.201 (active),-14.5
CCOC(=O)c1ccc(NC(=O)c2c(NCc3cccs3)sc3c2CCCC3)cc1,0.674 (inactive),-4.57
Cc1cc(C)nc(N=C(N)N2CCC(Cc3ccccc3)CC2)n1,0.97 (inactive),-0.61
COc1ccc(Nc2cc(C(=O)NC3CC3)c3ccccc3n2)c(OC)c1,0.865 (inactive),-2.17
Cc1ccc(OCC(=O)Nc2cccc(-c3nc4ncccc4o3)c2)cc1,1.02 (inactive),0.227
CCOc1ccc(C(=O)Nc2c3c(nn2-c2cccc(C)c2C)CSC3)cc1,1.01 (inactive),0.119
CCc1ccc(-n2cnc3cc(C(=O)NC4CCCC4)ccc32)cc1,0.805 (inactive),-3.38
COc1ccc(OC)c(Cc2nc3cc(C)c(C)cc3[nH]c2=O)c1,0.964 (inactive),-1.09
COc1cc(-c2nc(-c3ccccc3)c(-c3ccccc3)[nH]2)ccc1OCC(=O)O,0.774 (inactive),-0.891
CCOC(=O)C1CCCN(c2c(N3CC(C)CC(C)C3)c(=O)c2=O)C1 (stereo unspecified),0.898 (inactive),-2.3
COc1ccc(CCNC(=O)c2cccc3c2C(=O)N(Cc2cccnc2)C3)cc1OC,1.02 (inactive),0.0167
COc1ccc(Cl)cc1C1CC(=O)Nc2cc3c(cc21)OCO3 (stereo unspecified),1.03 (inactive),0.351
CCN(CCCNC(=O)C(C)N1C(=O)COc2ccc(C)cc21)c1ccccc1 (stereo unspecified),0.631 (inactive),-6.67
Cc1ccc(NC(=O)Cn2cnc3sc(C(=O)Nc4ccc(F)cc4)c(C)c3c2=O)cc1Cl,1.09 (inactive),2.71
C=CCN(CC=C)S(=O)(=O)c1ccc(C(=O)Nc2nnc(-c3cccs3)o2)cc1,0.877 (inactive),-3.03
COc1ccc2[nH]c(C)c(CCNS(=O)(=O)c3cc(Br)ccc3OC)c2c1,0.363 (active),-0.634

SMILES,normalised signal (fraction of DMSO),z-score
COc1cccc(-c2nc(CS(=O)(=O)CC(=O)NCCCN(CC(C)C)CC(C)C)c(C)o2)c1,1.42 (inactive),3.56
CCN(C(=O)Cc1nc(N)n[nH]1)C1(C(=O)Nc2ccc(C)cc2)CCCCC1,0.791 (inactive),-3.79
CC(=O)Nc1ccc(S(=O)(=O)NCc2ccc(C(=O)NCCc3ccc(C)cc3)cc2)cc1,1.42 (inactive),1.84
COCCCNC(=O)c1c[nH]c2ccc(S(=O)(=O)N(C)c3cccc(C)c3)cc2c1=O,1.02 (inactive),0.264
O=C(Nc1ccc(-c2nc3ccccc3o2)c(O)c1)c1ncn[nH]1,0.308 (active),-19.7
CCC(C)NC(=O)c1sc2ncn(CC(=O)Nc3ccccc3OC)c(=O)c2c1C (stereo unspecified),1.07 (inactive),0.734
CCCCN(C)S(=O)(=O)c1ccc(C(=O)Nc2nnc(C)o2)cc1,0.00344 (active),-1.32
CCCCCCNC(=O)c1c[nH]c2ccc(S(=O)(=O)N(CC)c3cccc(C)c3)cc2c1=O,1.08 (inactive),1.26
Cc1ccc(Nc2c(-c3ccc(Cl)cc3)nc3sccn23)c(C)c1,0.736 (inactive),-5.27
CN(C)S(=O)(=O)c1ccc(C(=O)Nc2nnc(C3CC3)o2)cc1,0.379 (active),-14
Cc1ccc2[nH]c(C)c(CCNS(=O)(=O)c3ccc(C)c(C)c3C)c2c1,0.951 (inactive),-0.467
CC(C)c1ccc(OCC(O)Cn2cnc3ccccc32)cc1 (stereo unspecified),0.284 (active),-13.5
O=C(NCCCc1ccccc1)c1ccc2c(c1)N(Cc1ccccc1)CCS2,0.992 (inactive),-0.011
Cc1c(CNC2CCCCC2C)c(C(=O)O)c(C)n1Cc1ccccc1 (stereo unspecified),1.01 (inactive),0.18
O=C(Nc1ccccc1F)c1cc2c(s1)-c1ccccc1OC2,1.53 (inactive),15.1
CCCCNC(=O)c1cc(Nc2ccc(CC)cc2)nc2ccccc12,0.991 (inactive),-0.251
O=C(Nc1ccccc1Cl)C1CCN(C(=O)c2cnn(-c3ccccc3)c2-n2cccc2)CC1,1.04 (inactive),1.69
Cc1[nH]c2ccc(OC(F)(F)F)cc2c1CCNS(=O)(=O)c1ccc(C(C)C)cc1,0.913 (inactive),-1.89
Cc1ccc(CNc2oc(-c3ccc(F)cc3)nc2C#N)cc1,0.934 (inactive),-2.3
Cc1cc(Nc2ccc(C)c(C)c2)n2ncnc2n1,1.04 (inactive),0.609
Cc1ccc(NC(=O)c2cc(C)nn2-c2ccccc2)c(C)c1,1.04 (inactive),1.18

# Reference: PubChem BioAssay AID1224903 (Bradner/Qi Labs at DFCI, 2016)
